Screening results deposited in PubChem BioAssay by University of Kansas High Throughput Screening Laboratory.
Pf apPOL block = Pf-apPOL DNA polymerase inhibition; Recombinant Pf-apPOL, molecular beacon fluorescence, 1.5 h; inhibition, % at 10 µM; 0.25% of 210,000 active; AID 1794808
mHTT CaM bind = inhibitors of human mutant huntingtin-calmodulin interaction. P42858. 3.6% of 190,000 active. AlphaScreen His-mHTT/GST-CaM binding, luminescence. AID 1671202. inhibition, % at 15 µM;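 also: 0% = both proteins with DMSO and 100% = one protein alone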
Active calls of the source: *; nt = not tested or not shown; ! = repeats disagree. Only a selection was taken, and hits are over-represented in it overall. Rule as the data show it: active = inhibition above about 50%; inactive = the rest.

SMILES	Pf apPOL block	mHTT CaM bind
CC(=O)Nc1nc(CSCc2n[nH]c(=O)[nH]2)cs1	nt	-4
Cc1ccc(C(=O)N2CCCCC2CCN(C)C)s1 (stereo unspecified)	-2	-1
N#Cc1ccc(-c2ccc(C#N)cc2)cc1	-15	nt
O=C(CSc1ccc(-c2cccs2)nn1)NC1CCCCC1	-2	-18
Nc1nc(CSc2ncccn2)nc(Nc2ccccc2)n1	-4	-1
O=C(Nc1nnc(CSCc2ccccc2F)s1)c1ccc([N+](=O)[O-])cc1	-20	6
O=c1[nH]c2ccc(Cl)cc2c(-c2ccccc2)c1N1CCOCC1	-18	nt
O=C(O)c1cc([N+](=O)[O-])c(C(=O)O)cc1Oc1ccc(Cl)cc1Cl	-1	-1
CC12CC3CC(C1)CC(C(=O)O)(C3)C2	-5	-3
COc1ccc(/C=C2/N=C(c3ccc(Cl)cc3)OC2=O)c(OC)c1	-5	-5
Cc1c(Cc2ccccc2)[nH]c2ccccc12	1	100*
CC1=C(c2ccccc2)S(=O)(=O)N=C1N1CCCN(C(=O)C2CCC2)CC1	-3	-6
Cc1ccc(S(=O)(=O)N2CCCC(c3nnc(COc4ccccc4)o3)C2)c(C)c1 (stereo unspecified)	-5	-18
O=C(CN1C(=O)S/C(=C\c2ccc(Br)cc2)C1=O)Nc1ccc(O)cc1	-1	52*
CCOc1ccc(S(=O)(=O)N=C2C=CC(=O)c3ccccc32)cc1	-4	72*
Cn1nc(C(=O)NCc2ccc(F)cc2)c2c1CCN(C(=O)C1CCCC1)C2	-2	77*
O=C(O)C1C2C=CC(C2)C1C(=O)Nc1ncccc1O (stereo unspecified)	80*	4
CCOC(=O)CNC(=O)N1CCC2(CC1)Nc1ccccc1-n1cccc12	-6	56*
OCCNCCOc1ccc(Br)cc1	-5	-3
O=C(CN1C(=O)CCC1=O)NCC(c1ccc(F)cc1)N1CCOCC1 (stereo unspecified)	-1	-2
Cc1cccc(N(CC(=O)NCc2ccc(Cl)cc2)S(C)(=O)=O)c1C	-7	0
O=C(CN1C(=O)C(c2ccccc2)=NC12CCCCC2)Nc1ccc(F)c(Cl)c1	-8	8
CCn1c(=O)c2c(ncn2CC)n(-c2cccc3ccccc23)c1=O	-3	9
CSc1ccc(C2SCC(=O)N2c2ccc(C)c(F)c2)cc1 (stereo unspecified)	-2	-5
Cc1ccc(NC(=O)C2(C)Oc3cccnc3N(C)C2=O)c(C)c1 (stereo unspecified)	-6	-7
SMILES	Pf apPOL block	mHTT CaM bind
Cc1nnc(N2C(=O)C(O)=C(C(=O)c3cccs3)C2c2ccccc2F)s1 (stereo unspecified)	-8	31
COCCNC(=O)C1CCN(Cc2cc3ccccc3n2Cc2cccc(Cl)c2)CC1	0	91*
O=C(CCC(=O)N1CC2CCCN2c2ccccc21)NCc1ccc2c(c1)OCO2 (stereo unspecified)	-2	10
O=c1sc2c(n1-c1ccccc1)SCC1COc3ccccc3C21 (stereo unspecified)	-14	66*
O=C(NCc1ccco1)c1cc2n(n1)CCCN(Cc1ccc(F)cc1)C2=O	2	3
CCCCN1C(=O)C(C)(C(=O)NCc2ccc(C)o2)Oc2cccnc21 (stereo unspecified)	-6	2
Cc1cc(N2C(=O)c3ccc(C(=O)O)cc3C2=O)no1	-1	-4
CCN1CCN(c2nc(Cc3ccccc3)nc3sc4c(c23)CCCC4)CC1	-6	66*
CN(C)c1ccc(NC(=O)c2cc3ccccc3o2)cc1	-4	60*
Cc1ccc(CN2CCC3(CC2)N=C(c2ccccc2)C(=O)N3)cc1	-7	54*
O=C(NCCc1csc(C2CCCN(C(=O)c3ccncc3)C2)n1)C1CC1 (stereo unspecified)	3	-4
Cc1ccc(C(=O)Nc2cccc(F)c2)c(Cl)c1	5	-7
CSc1ccc(C2C3=C(CCCC3=O)Nc3ccc4ncccc4c32)cc1 (stereo unspecified)	-3	36
O=C1NN(c2ccc(Cl)c(Cl)c2)C(=O)/C1=C/c1ccc(-c2ccc3c(c2)COC3=O)o1	56*	60*
COc1ccc(C(C(=O)Nc2ccc3c(c2)OCO3)N(C)C(=O)CNC(C)=O)cc1 (stereo unspecified)	-4	2
Oc1oc(-c2ccccc2F)nc1C=Nc1cccc(Cl)c1	72*	3
O=C(Nc1ccc(N2CCC(C(=O)NC3CC3)CC2)nc1)c1ccccc1	0	-3
COC(=O)NNC(=O)C1CCCCC1	nt	-3
CCOC(=O)C(NC(=O)CC)(Nc1ccc(C(O)(C(=O)OCC)C(F)(F)F)cc1OC)C(F)(F)F (stereo unspecified)	1	nt
O=C(Cc1csc(NC(=O)c2ccco2)n1)Nc1ccc(F)c(C(F)(F)F)c1	8	59*
CC(=O)C1=CCC(NC(=O)c2cc3c(=O)n(C)c(=O)n(C)c3n2Cc2ccccc2)C=C1 (stereo unspecified)	-5	-12
CN(C)c1ccc(CN2CCCC2c2nc(-c3cccnc3)no2)cc1 (stereo unspecified)	-2	56*
CCOc1cccc(CN2CCCCCC2)c1O	-3	5
Cc1cccc2c3c([nH]c12)CCC(NC(=O)CC(C)C)C3 (stereo unspecified)	-4	47
COCCCNC(=O)C1CCN(Cc2ccc(C)o2)CC1	-3	1
SMILES	Pf apPOL block	mHTT CaM bind
Cc1ccccc1CNC(=O)C1(C)CCCN(C(=O)NCc2ccc(F)cc2)C1 (stereo unspecified)	7	-11
Cn1cc(C(=O)NCCc2c[nH]c3ccccc23)c2[nH]c(=O)n(Cc3ccccc3)c(=O)c21	5	56*
COc1cccc(N2CCN(C(=O)CC(C)(C)C)C(C)C2=O)c1 (stereo unspecified)	-2	0
Brc1ccc(Nc2nc(NCc3ccco3)c3ccccc3n2)cc1	1	100*
COc1ccc(C(Nc2ccccn2)c2ccc3cccnc3c2O)cc1OC (stereo unspecified)	-4	100*
O=C1C2SCCN2C(=S)N1c1cccc(C(F)(F)F)c1 (stereo unspecified)	13	nt
Cc1cc(C2CCCN2C(=O)Nc2ccc(Br)c(C)c2)on1 (stereo unspecified)	-4	-11
Cc1ccc(N2NC(=O)/C(=C\c3ccc(C)c([N+](=O)[O-])c3)C2=O)cc1Cl	-8	62*
Cc1ccccc1C1CCC2(CC1)CCN(CC[C@@H](O)c1ccccc1)C2=O (stereo partly specified)	-9	53*
CCn1cc2c3c(cccc31)CN(C(=O)c1ccccc1F)CC2	-3	56*
CCOC(=O)C(=O)NCC(c1ccc2c(c1)OCO2)N1CCOCC1 (stereo unspecified)	-6	-14
CCn1c(=O)c(C(=O)NCc2ccccc2)nc2cccnc21	-2	0
COc1ccc(CN2CCC(C(=O)NCc3ccccc3Cl)CC2)c(OC)c1	-5	-1
COc1cccc(-c2cc(C(=O)Nc3c(Cl)cccc3Cl)no2)c1	-1	-14
COc1cc(C)c(Br)cc1S(=O)(=O)N1CCN(CCO)CC1	-5	-16
OCCNc1nc(NCc2ccc3c(c2)OCO3)nc2c1cnn2-c1ccc(F)cc1	-8	67*
O=[N+]([O-])c1ccc(SC2=NCCS2)c([N+](=O)[O-])c1	-1	nt
Cc1noc(C2(NS(=O)(=O)c3ccc(C#N)cc3)CCCCC2)n1	-2	-15
Cc1cccc(-c2nc3n(n2)C(c2ccc(O)cc2)C2=C(CC(C)(C)CC2=O)N3)c1 (stereo unspecified)	-2	7
